Measured values: paper PMC8384837, “Expanding the binding specificity for RNA recognition by a PUF domain”

These sequences were tested against PUM1 PUF domain R4-TPQ (Homo sapiens, UniProt Q14671 828-1176, N971T;H972P) (assay: yeast three-hybrid, YBZ-1, SC-Leu-His + 0.5 mM 3-AT, 4 days). Conditions: tags: N-Gal4 AD-HA kept; label: inside an RPR1-promoter hybrid RNA with tandem MS2 sites; ssRNA.
Summary of the method: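 Pumilio-1 PUF domain libraries, randomized (NNK) at the three base-contacting residues of each repeat, were co-expressed with matching RNA elements from a centromeric plasmid in strain YBZ-1 (LexA–MS2 coat fusion, HIS3 reporter). Transformants were plated on SC-Leu (input) and SC-Leu-His + 0.5 mM 3-AT (selection) for four days, and repeat regions were PCR-amplified and Illumina-sequenced. The interaction score is the log2 change in variant frequency from input to selection, with pseudocount 1 where absent.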
“GGCUAGAACUAGUGGAUCCCCCGGCGCCCGGCGGCUCGAGCCCGGGUAAGUGUAGAUAGUCUGCAUGCCGCCGGGCGCCAUGCCUGCAGGUCGACUCUAGAAAACAUG” was tested, and the binding signal was 1.66 log2 enrichment (interaction score). With “GGCUAGAACUAGUGGAUCCCCCGGCGCCCGGCGGCUCGAGCCCGGGUAAGUGUACAUAGUCUGCAUGCCGCCGGGCGCCAUGCCUGCAGGUCGACUCUAGAAAACAUG” the binding signal was 3.39 log2 enrichment (interaction score). For “GGCUAGAACUAGUGGAUCCCCCGGCGCCCGGCGGCUCGAGCCCGGGUAAGUGUAUAUAGUCUGCAUGCCGCCGGGCGCCAUGCCUGCAGGUCGACUCUAGAAAACAUG”, the binding signal was 4.97 log2 enrichment (interaction score).
